Data on 40 compounds can be found in PubChem BioAssay (Tox21).

“And” between values parts separate entries of the source, which are not always exact repeats. Equal values may be shown once. Records with an inconclusive call do not appear. The source holds several records for some structures; these can differ, active in one and inactive in another. The source made the active and inactive calls. Calls follow the shape of the dose curve; as a rule, active = well fitted cell-killing curve with a large enough effect in the repeat runs; inconclusive = weak or mixed curves; inactive = flat fitted curve, though single readings scatter.
% is scaled to controls: 0 for no effect and ±100 for the full control effect; potency is read from the fitted curve at half-maximal effect.

This assay in a line: qHTS RealTime-Glo MT Cell Viability Assay in HepG2 cells - 24 hour (AID 1224867). Also: nearly all actives have a fitted effect of over 50% in size. Conditions: RealTime-Glo luminescence; series mostly up to 76.8 µM; activity change, negative = cytotoxicity: at the top concentration. An excerpt: U.S. Tox21 Program National Center for Advancing Translational Sciences [NCATS] NIH Chemical Genomics Center [NCGC] U.S. Environmental Protection Agency [EPA] National Institutes of Environmental Health Sciences [NIEHS] National Toxicology Program [NTP] U.S. Food and Drug Administration [FDA] Tox21 Assay Overview: Measure of cell viability is critical in the cell-base assay. Analysis of cell viability is necessary for the characterization of cell responses to cytotoxic drugs and environmental stress. A RealTime-Glo MT Cell Viability Assay to monitor cell viability in real time of continues cell culture during 40 hours of compound treatment was used to screen Tox21 10K library compounds in HepG2 cells. The RealTime-Glo MT Cell Viability Assay is a nonlytic, homogeneous, bioluminescent method to measure cell viability in real time using a simple, plate-based method. The assay involves adding NanoLuc luciferase and a cell-permeant prosubstrate to cells in culture. Viable cells reduce the proprietary prosubstrate to generate a substrate for NanoLuc luciferase. This substrate diffuses from cells into the surrounding culture medium, where it is rapidly used by the NanoLuc Enzyme to produce a luminescent signal. The signal correlates with the number of viable cells, making the assay well suited for cytotoxicity studies.
Tox21 Assay Protocol Summary: The mixture of HepG2 cell suspension and reagents were dispensed at 600cells/6 ul/well in 1536-well tissue culture treated black solid bottom plates using a Multidrop dispenser. After the assay plates were incubated at a 37 C/5% CO2 incubator for 5 hours, 23 nL of compounds dissolved in DMSO, positive and negative controls was transferred to the assay plate by a pintool work station. The plates were incubated at 37 C for 40 hours. The luminescence intensity were measured at 0h, 8h, 16h, 24h, 32h and 40h time points using ViewLux plate reader during compound treatment.
In general terms: qHTS replaces the single test concentration by a dilution series.
For `CCCCCCCCn1sccc1=O`, the Potency was 43.7 µM (active) and 16.2 µM (active).
With `CCC(=O)O[C@@H]1C=C2CCC3C(CCC4(C)C3CC[C@@H]4OC(=O)CC)C2CC1` (stereo not given in full), the “activity change, negative = cytotoxicity” value was -9.28% [at 35.3 µM] (inactive).
As for `[Cl-].[Cl-].[Hg+2]`, the Potency was 48.8 µM (active) and 3.47 µM (active).
In the case of `CCSCc1ccccc1OC(=O)NC`, the “activity change, negative = cytotoxicity” value was -1.36% (inactive).
Same read-out and setting: with `CCOc1cccc(C2(N3CCN(c4ccccc4)CC3)CCC(C)CC2)c1` (stereo not given) the figure was 1.09% (inactive); with `CC(C)(C)NCC(O)c1ccccc1Cl` (stereo not given), 0.15% [at 35.3 µM] (inactive).
On the same count and under the same terms, under `C[N+](C)(C)CC1CO1` (stereo not given) stands 1.58% (inactive).
For the compound `OCC1CO1` (stereo not given), the Potency entry was “inactive”.
With `NC(=O)CF`, the “activity change, negative = cytotoxicity” value was 1% (inactive).
On the same count and under the same terms, with `CC1(C)CC(=O)CC(C)(C)N1[O]` the figure was 0.343% (inactive).
Same read-out and setting: with `CCOP(=S)(OCC)Oc1ccc(S(C)=O)cc1` (stereo not given) the figure was 2.72% (inactive); with `O=S(=O)(c1ccccc1)c1ccccc1`, 0.0593% (inactive).
With `CC(C)(C)CC(C)(C)c1ccc(O)cc1`, the Potency is 46.2 µM (active) and inactive.
As to `c1ccc2c(c1)sc1ccccc12`, the Potency entry was “inactive”.
In the case of `CCC[N+](CCC)(CCC)CCC`, the “activity change, negative = cytotoxicity” value was -0.44% (inactive).
Consider `O=C(O)c1ccc(=O)[nH]c1`, for which the “activity change, negative = cytotoxicity” value is 3.15% [at 35.3 µM] (inactive).
In the case of `OC[P+](CO)(CO)CO`, the Potency entry was “inactive”.
As to `O=C(O)c1cc(Cl)ccc1Cl`, the “activity change, negative = cytotoxicity” value is 0.154% (inactive).
On the same count and under the same terms, under `CC(C)C1(C)N=C(c2ncccc2C(=O)O)NC1=O` (stereo not given) stands 2.08% (inactive).
In the case of `CC[N+]1(C)CCCC(OC(=O)C(O)(c2ccccc2)c2ccccc2)C1` (stereo not given), the “activity change, negative = cytotoxicity” value is 0.909% [at 35.3 µM] (inactive).
With `CN(C)C(=O)Nc1cccc(OC(=O)NC(C)(C)C)c1`, the “activity change, negative = cytotoxicity” value was -1.98% (inactive).
For the compound `O=S(=O)(Cl)Cl`, the “activity change, negative = cytotoxicity” value was -3.56% (inactive).
Take `N#CC(C#N)=C(C#N)C#N`: the “activity change, negative = cytotoxicity” value was 0.622% (inactive).
Still for that read-out and setting: under `COCc1cnc(C2=NC(C)(C(C)C)C(=O)N2)c(C(=O)O)c1` (stereo not given) stands 0.733% (inactive); under `CCCCCl`, 1.99% (inactive).
For `CC1(C)[C@H](C(=O)O[C@H](C#N)c2cccc(Oc3ccccc3)c2)[C@@H]1C=C(Br)Br`, the Potency entry was “inactive”.
Consider `CC(Oc1cccc(Cl)c1)C(=O)O` (stereo not given), for which the “activity change, negative = cytotoxicity” value is 3.26% (inactive).
The same measure, in the same setting: with `CCOC(C(=O)OCCN(C)C)(c1ccccc1)c1ccccc1` the figure was -11.7% [at 35.3 µM] (inactive); with `C1CCNCC1`, 1.26% (inactive).
On to `CC(C)(c1ccccc1)c1cc(-n2nc3ccccc3n2)c(O)c(C(C)(C)c2ccccc2)c1`, for which the “activity change, negative = cytotoxicity” value is -0.167% [at 35.3 µM] (inactive).
Still for that read-out and setting: under `C=C(Cl)Cl` stands 0.599% (inactive); under `O=C(O)C(Cl)(Cl)Br`, 1.48% (inactive).
Still for that read-out and setting: under `CCOC(=O)NC(O)C(Cl)(Cl)Cl` (stereo not given) stands 0.161% [at 35.3 µM] (inactive).
For `C[C@@H]1C[C@@H]([C@H](O)CC2CC(=O)NC(=O)C2)C(=O)[C@@H](C)C1`, the Potency entry was “inactive”.
As to `CCc1ccccc1N`, the “activity change, negative = cytotoxicity” value is 4.08% (inactive).
For the compound `CC(C)CCCCCCCOC(=O)c1ccccc1C(=O)OCCCCCCCC(C)C`, the “activity change, negative = cytotoxicity” value is 26% (inactive).
The same measure, in the same setting: with `CCCN(CCC)C(=O)Cc1c(-c2ccc(Cl)cc2)nc2ccc(Cl)cn12` the figure was -16.4% [at 35.3 µM] (inactive).
Regarding `O=[N+]([O-])/C=C/c1ccccc1`, the Potency was 44.4 µM (active) and 19.5 µM (active).
On to `CCNC(=O)NC(=O)/C(C#N)=N/OC`, for which the “activity change, negative = cytotoxicity” value was 5.04% (inactive).
On the same count and under the same terms, under `CCCCC1C(=O)NC(=O)N(C2CCCCC2)C1=O` (stereo not given) stands 3.25% [at 35.3 µM] (inactive).
